PubChem BioAssay AID504332 (National Center for Advancing Translational Sciences (NCATS), 2011)
The whole screen tested about 350,000 compounds, of which about 31,000 (8.9%) were called active. Roughly 15% stayed inconclusive and do not appear here. Only a selection was taken, and actives are over-represented in it overall. Unmarked numbers belong to inactive results. Calls follow the shape of the dose curve; as a rule, active = well fitted inhibition curve with a large enough effect; inconclusive = small, poorly fitted or top-dose-only effect; inactive = no such curve, though single readings can be large or run the other way.

The compounds below were run against Histone-lysine N-methyltransferase EHMT2 (Homo sapiens) (UniProt Q96KQ7) (assay: qHTS Assay for Inhibitors of Histone Lysine Methyltransferase G9a). Settings: G9a H3K9 monomethylation, AlphaScreen, 2 h; series mostly up to 59 µM; activity, negative = inhibition: at the top concentration.
Summary of the method: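 Readings reflect AlphaScreen signal from monomethyl-H3K9 antibody detection. HMT at 20 nM; substrate b-H3K9 500 nM; cofactor SAM 20 uM; 2 h RT reaction; compounds tested as titrations in qHTS with 15 min preincubation.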
% is scaled to controls: 0 for no effect and ±100 for the full control effect; potency is read from the fitted curve at half-maximal effect.
Also: nearly all actives have a fitted effect of over 75% in size.

Sequence of Histone-lysine N-methyltransferase EHMT2 (Homo sapiens) (Q96KQ7 913-1193 limits assumed): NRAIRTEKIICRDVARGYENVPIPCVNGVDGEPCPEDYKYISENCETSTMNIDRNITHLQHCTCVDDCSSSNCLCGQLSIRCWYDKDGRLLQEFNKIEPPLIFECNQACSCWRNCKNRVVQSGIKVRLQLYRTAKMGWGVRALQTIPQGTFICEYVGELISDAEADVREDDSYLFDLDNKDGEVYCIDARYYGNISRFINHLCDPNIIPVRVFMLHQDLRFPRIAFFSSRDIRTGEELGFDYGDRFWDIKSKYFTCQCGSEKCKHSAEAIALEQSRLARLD

SMILES | activity, negative = inhibition | Potency
CCCCOc1ccc(NC(=O)c2cc3c(n(-c4ccc(Cl)cc4)c2=O)CCCC3=O)cc1 | 30.4% | 
Cc1ccc(OCCSc2nc(C)c(Cc3ccccc3)c(=O)[nH]2)cc1 | -9.13% | 
FC(F)(F)C1CCCN(c2nsc3ccccc23)C1 (stereo not given) |  | 1.12 µM (active)
COc1ccc(CCNC(=O)c2c3c(nc4ccccc24)C(=O)N(C2CCCCC2)C3)cc1OC | 9.2% | 
CC(C)OCCCn1c(SCC(=O)c2ccccc2)nc2c(sc3ccccc32)c1=O | -2.03% | 
Cc1ccc(/C=N/NC(=O)CSc2nc3ccccc3o2)cc1 | 11.8% | 
Cc1ccc(NC(=O)Nc2cc(-c3ccccc3)nn2C)cc1Cl |  | inactive
COc1ccc(N2CCN(Cc3ccc(Br)s3)CC2)cc1 |  | 3.16 µM (active)
COc1cc(CN2CCC(n3nccc3NC(=O)CCCc3ccccc3)CC2)ccc1O |  | 70.8 µM (active)
Cn1c(SCC(=O)NC2CCCCC2)nnc1-c1ccc(N)cc1 | -1.06% [at 102 µM] | 
CCCN1C(=O)C(O)(CC(=O)c2ccc(CC)cc2)c2cc(Br)ccc21 (stereo not given) | 8.12% | 
Cc1ccc(Cl)cc1NC(=O)CN1CCN(S(=O)(=O)N2CCOCC2)CC1 | 1.26% [at 102 µM] | 
Cc1ccc(C)c(N2CCN(Cc3nnc(-c4ccccc4)o3)CC2)c1 | -2.97% | 
CC(OC(=O)c1ccccc1N1C(=O)C2C3CCC(C3)C2C1=O)C(=O)c1ccccc1 (stereo not given) | 5.86% | 
S=C(Nc1cccc(Br)c1)N1CCn2cccc2C1c1cccnc1 (stereo not given) |  | 50.1 µM (active)
COc1cccc(/C=C/C(=O)OCC(=O)N2CCCc3ccccc32)c1 | 23.6% [at 102 µM] | 
COc1cc(/C=C2\SC(=O)NC2=O)ccc1OCc1ccc(Cl)nc1 | 21.1% [at 2.33 µM] | 
Cc1cccc(CSc2nc3c(c(=O)n2C)SCC3)c1 |  | 50.1 µM (active)
CCc1nn(CCCC(=O)NCc2ccccc2OC)c(=O)c2cc3occc3n12 | 9.29% | 
CCC1C/C(=C/c2cccs2)C(=O)/C(=C/c2cccs2)C1 (stereo not given) |  | 39.8 µM (active)

SMILES | activity, negative = inhibition | Potency
Cc1ccc(COC(=O)CN2C(=O)NC3(CCCC3)C2=O)cc1 | -12.1% [at 12.7 µM] | 
COc1ccc(CCNC(=O)CCCCCNC(=O)N2CCn3c2nc2ccccc23)cc1OC | 50.3% [at 102 µM] | 
O=[N+]([O-])c1ccc2nc(-c3ccccn3)[nH]c2c1 | 3.58% [at 102 µM] | 
C/C(=C\C(=O)c1ccccc1)Nc1cccc(O)c1 |  | 50.1 µM (active)
N#Cc1ccccc1S(=O)(=O)N1CCN(Cc2c(O)ccc3ccccc23)CC1 | -0.103% [at 2.33 µM] | 
Cc1[nH][nH]c(=O)c1N=Nc1ccccc1 |  | 50.1 µM (active)
O=c1[nH]nc(CSCc2ccccc2Cl)[nH]1 | -25.8% | 
COc1ccc(CCNC(=O)CSc2nnc(CNC(=O)c3cccs3)o2)cc1OC | 30% [at 12.7 µM] | 
C=CCOc1ccc(/C=C/C(=O)OCC(=O)NCC2CCCO2)cc1 (stereo not given) | 6.35% [at 12.7 µM] | 
CCc1c(C)nc(N2CCN(Cc3ccccc3)CC2)[nH]c1=O | -41.6% [at 12.7 µM] | 
O=C(O)/C=C/c1cn(-c2ccccc2)nc1-c1cccs1 | -5.58% [at 102 µM] | 
COc1ccc(Cn2ccc3nc(C)c(C(=O)Nc4ccc(C)c(F)c4)cc3c2=O)cc1 | 0.748% | 
CC(OC(=O)/C=C/c1ccccc1)C(=O)Nc1ccc(C(N)=O)cc1 (stereo not given) | 0.935% [at 12.7 µM] | 
COc1ccccc1N1CC(C(=O)Nc2nnc(SCC(=O)NC(C)C)s2)CC1=O (stereo not given) | 14.1% [at 12.7 µM] | 
O=[N+]([O-])c1ccc(N2CCSCC2)cc1O | -49.1% [at 102 µM] | 
COc1ccc(-n2c(SC)nc3sc4c(c3c2=O)CCN(C(C)=O)C4)cc1 | 12% | 
O=C(Nc1ccc(N2CCN(C(=O)c3ccccc3)CC2)c(Cl)c1)c1cccnc1 | -6.61% | 
Cc1cc(NC(=O)CSC2=NS(=O)(=O)c3cc(Cl)ccc3N2)no1 | 2.09% [at 102 µM] | 
Cc1noc(NS(=O)(=O)c2ccc(N/C=C/C(=O)c3ccccc3)cc2)c1C | -38.3% [at 2.33 µM] | 
CCc1c(C)[nH]c(=S)c(C#N)c1C |  | 1.12 µM (active)

SMILES | activity, negative = inhibition | Potency
Cc1nc(-c2ccccc2)sc1-c1nc(-c2ccccc2)ncc1S(=O)(=O)c1ccccc1 | -34.6% [at 102 µM] | 
COc1cccc(N2CC(NC(=O)c3ccc4ccccc4c3)CC2=O)c1 (stereo not given) | 2.32% [at 102 µM] | 
COc1ccc(S(=O)(=O)N(C)CC(=O)NCCCN2CCOCC2)cc1Cl | 10.6% | 
CCOc1ccc2nc(N3CCC(C(=O)Nc4cc(C)ccc4C)CC3)sc2c1 | -3.63% | 
FC(F)(F)c1ccc2c3n(nc2c1)CCN=C3c1ccc(Cl)cc1 | 23% [at 2.33 µM] | 
COc1ccc(NC(=O)c2cc(-c3ccc(C)cc3)on2)cc1 | -5.29% [at 0.501 µM] | 
COc1ccc(N2C(=O)C3CCCN3C2c2cccs2)cc1 (stereo not given) | 14.2% [at 102 µM] | 
O=C(CCC1CCCC1)N=C1SC2CS(=O)(=O)CC2N1Cc1ccccc1 (stereo not given) | 4.22% [at 102 µM] | 
COc1ccc(CN(C)C(=O)c2cc(-c3ccc(C)cc3C)nc3ccccc23)c(OC)c1OC | -28.5% [at 102 µM] | 
O=C(O)C1CCCN1S(=O)(=O)c1ccc(Br)cc1 (stereo not given) | -11.1% [at 0.501 µM] | 
Cc1cc(SCC(=O)c2ccccc2)nc(SCC(=O)c2ccccc2)n1 | 52.4% [at 102 µM] | 
CCOc1ccc(NC(=O)COc2ccc(C(=O)N3CCC(C(N)=O)CC3)cc2OC)cc1 | 4.45% [at 0.501 µM] | 
CC(C)(C)OC(=O)N1CCC(c2c(C(=O)N3CCc4ccccc4C3)cnn2-c2ccc(F)cc2)CC1 | -8.88% | 
C=CCn1c(COc2ccccc2C)nnc1SCC(=O)O | -44.1% | 
CCOCc1nnc(NC(=O)CCS(=O)(=O)Cc2ccccc2)s1 |  | 79.4 µM (active)
N#CCCN(C(=O)COC(=O)C1CCN(c2ccc(C(F)(F)F)cn2)CC1)c1ccc(F)cc1 | -45.2% [at 102 µM] | 
Cc1ccc(CNC(=O)c2cc(-c3ccccc3C)n(CC3CC(c4cccc([N+](=O)[O-])c4)=NO3)n2)cc1 (stereo not given) | -36.4% [at 2.33 µM] | 
Cc1ccc(O)c(/C=N/NC(=O)COc2ccc3c(C)cc(=O)oc3c2)c1 | 14% [at 102 µM] | 
CCS(=O)(=O)C1=NSC2=NC(=O)/C(=C\c3ccc(OS(=O)(=O)c4ccccc4)cc3)C(=N)N21 |  | 39.8 µM (active)
O=C(Nc1ccccc1N1CCOCC1)c1ccncc1 | -10.3% [at 2.33 µM] | 
